Bioassay records as filed in PubChem BioAssay.
HP1b chromo inh: HP1-beta chromodomain-methylated histone interaction inhibition; P83916; Potency, µM (series often up to 114 µM), for inactives: top-dose activity change, negative = inhibition, actives largely listed as inhibitors; AlphaScreen HP1-beta / biotin-H3K9me3 peptide binding; AID 540317; actives 0.56% (n = 390,000); note: nearly all actives have a fitted effect of over 70% in size
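HP1-beta protein (50 nM final) preincubated 30 min at room temperature with biotinylated H3(1-18)K9me3 peptide (50 nM) in PBS pH 7.4, 0.01% Tween-20, then compound added for 30 min. AlphaScreen streptavidin donor/nickel chelate acceptor beads (10 ug/mL final), 30 min dark, luminescence read.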
PLK1 PBD inh: PLK1 (human) polo-box domain binding inhibition | Plk1 PBD binding of FITC phosphopeptide, fluorescence polarization | Potency, µM, for the others: max response, negative = inhibition, most hits filed as inhibitors | actives 2.8% (n = 360,000); note: series mostly up to about 57 µM; % is set by controls: 0 for no effect and ±100 for the full control effect; nearly all actives have a fitted effect of over 65% in size
BAZ2B block: inhibitors of human BAZ2B bromodomain | AlphaScreen BAZ2B-H3K14Ac peptide displacement | Q9UIF8 | actives 4.4% (n = 360,000) | Potency, µM (doses to about 114 µM), for inactives: at the top dose activity change, negative = inhibition, hits mostly inhibitors; note: % is set by controls: 0 for no effect and ±100 for the full control effect; nearly all actives have a fitted effect of over 60% in size
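AlphaScreen luminescence quantifies BAZ2B engagement of H3K14Ac peptide; the protein and biotinylated peptide are both at 50 nM final, buffer PBS pH 7.4 with 0.01% Tween-20, all steps at room temperature.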
G9a inh: blocks human histone lysine methyltransferase G9a. Q96KQ7. G9a H3K9 monomethylation, AlphaScreen, 2 h. Potency, µM (series often up to 102 µM), for the others: at the highest dose activity, negative = inhibition, actives largely listed as inhibitors. actives 8.8% (n = 350,000). AID 504332; note: % is set by controls: 0 for no effect and ±100 for the full control effect; nearly all actives have a fitted effect of over 75% in size
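AlphaScreen detection with an anti-monomethyl H3K9 antibody quantified product after a 2 h room-temperature reaction containing 500 nM biotinylated H3K9 peptide, 20 µM SAM and 20 nM enzyme, which had been preincubated 15 min with compound.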
JMJD2A Tudor inh: blocks the human JMJD2A Tudor domain. actives 4.4% (n = 390,000). Potency, µM (titrated, usually from 114 µM), without a hit: at the top dose activity change, negative = inhibition, usual class: inhibitors. AID 504339. O75164. AlphaScreen JMJD2A-Tudor / H3K4me3 peptide binding; note: % is set by controls: 0 for no effect and ±100 for the full control effect; nearly all actives have a fitted effect of over 50% in size
Target sequence (O75164 whole entry, looked up, the tested form may be a part): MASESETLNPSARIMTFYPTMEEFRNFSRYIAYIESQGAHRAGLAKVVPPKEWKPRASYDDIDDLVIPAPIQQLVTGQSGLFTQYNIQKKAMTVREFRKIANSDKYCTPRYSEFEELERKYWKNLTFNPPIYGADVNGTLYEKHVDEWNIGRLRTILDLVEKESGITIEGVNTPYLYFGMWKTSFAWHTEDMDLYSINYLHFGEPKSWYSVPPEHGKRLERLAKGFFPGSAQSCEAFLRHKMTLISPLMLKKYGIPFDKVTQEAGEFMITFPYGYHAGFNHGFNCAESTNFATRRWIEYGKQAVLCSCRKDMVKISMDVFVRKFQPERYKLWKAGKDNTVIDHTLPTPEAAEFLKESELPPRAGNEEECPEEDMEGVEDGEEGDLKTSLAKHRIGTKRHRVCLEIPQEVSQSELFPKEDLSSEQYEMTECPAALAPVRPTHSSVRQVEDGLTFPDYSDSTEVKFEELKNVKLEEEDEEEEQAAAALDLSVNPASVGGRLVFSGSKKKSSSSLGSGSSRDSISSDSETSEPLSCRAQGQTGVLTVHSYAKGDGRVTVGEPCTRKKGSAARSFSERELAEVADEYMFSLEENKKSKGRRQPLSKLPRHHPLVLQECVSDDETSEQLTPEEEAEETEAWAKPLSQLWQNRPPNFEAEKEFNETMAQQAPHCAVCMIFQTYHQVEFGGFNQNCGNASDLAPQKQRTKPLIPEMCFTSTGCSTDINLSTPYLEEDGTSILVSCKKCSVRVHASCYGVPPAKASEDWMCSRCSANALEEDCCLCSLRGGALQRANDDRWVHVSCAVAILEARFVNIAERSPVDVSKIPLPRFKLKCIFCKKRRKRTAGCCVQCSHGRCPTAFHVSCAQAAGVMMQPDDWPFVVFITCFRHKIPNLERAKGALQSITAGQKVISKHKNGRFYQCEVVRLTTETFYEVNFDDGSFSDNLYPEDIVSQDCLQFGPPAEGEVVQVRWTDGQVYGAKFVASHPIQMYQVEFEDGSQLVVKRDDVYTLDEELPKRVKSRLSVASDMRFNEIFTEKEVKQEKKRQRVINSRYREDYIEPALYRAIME
Sfp PPTase inh: Sfp phosphopantetheinyl transferase inhibition; Q9F4F7; Biochemical Sfp PPTase activity, qHTS; Potency, µM, for inactives: largest response in the series, negative = inhibition, hits mostly inhibitors; actives 3.5% (n = 310,000);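 note: the enzyme is Sfp with the accession as filed and its product quenches rhodamine fluorescence; 0% = enzyme reaction without inhibitor and -100% = no enzyme wells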
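Sfp 15 nM + cpd, 15 min RT; start w/ rhodamine-CoA 5 uM, BHQ-2-YbbR 12.5 uM (final); 50 mM Hepes pH 7.6, 10 mM MgCl2, 0.01% NP-40, 0.01% BSA; read 525/598 nm at 0 and 30 min.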
* marks the source's active call; other numbers are inactive results; ? = inconclusive; . = not tested or not shown; [ ] = another dose, or the depositor's remark. Only some compounds are listed: those with a hit (about 12% of all), similar ones and a draw of the others. Calls come from the whole dose curve; as a rule, active = well fitted curve in the direction sought with a large enough effect; inconclusive = small, poorly fitted or top-dose-only effect, or another doubt; inactive = no such curve, though single readings can be large; an effect the other way counts as inactive or inconclusive. Potency is the fitted concentration of half-maximal effect.

SMILES	HP1b chromo inh	PLK1 PBD inh	BAZ2B block	G9a inh	JMJD2A Tudor inh	Sfp PPTase inh
C/C(=N\Nc1ncc(Cl)cc1Cl)c1ccccn1	12%	-6%	22µM*	45µM*	?	-23%
COc1ccc(S(=O)(=O)NCC(c2ccco2)N2CCOCC2)cc1OC (configuration not stated)	10%	.	-4%	13µM*	2%	.
CSc1ncc(-c2ccc(Cl)cc2)[nH]1	2%	-4%	?	40µM*	-21%	-16%
Cc1ccc(NC(=O)CSc2nc3ccc(Nc4nc(N5CCOCC5)nc(N5CCOCC5)n4)cc3s2)cc1	17%	-5%	-20%	35µM*	-18%	?
CC1CN(CCOCCSc2ccccc2)CC(C)O1 (configuration not stated)	18%	-14%	-19%	35%[12.7 µM]	-16%	3%
Oc1ccc2ccccc2c1C=Nc1ccccc1Br	?	-23%	?	.	?	-18%
CCOc1cc(C(=S)N2CCOCC2)cc(Br)c1OS(=O)(=O)c1ccccc1	1%	?	-32%	28µM*	-16%	79µM*
CCN1CCN(Cc2cccc(Oc3ccc(Cl)cc3)c2)CC1	12%	-6%	79µM*	?	-31%	?
Nc1c(S(=O)(=O)O)cc(Nc2ccc(Cl)cc2)c2c1C(=O)c1ccccc1C2=O	.	.	.	.	.	16µM*
CCc1nn(CC(=O)N2CCCCC2)c(=O)c2cc3occc3n12	25%	.	0%	37%[59 µM]	-4%	.
COc1cccc2sc(NNC(=O)COc3ccccc3)nc12	34%	-18%	-9%	?	-19%	?
Cc1cccc(N2CCN(C(=O)CSCc3ccc(F)cc3)CC2)c1C	34%	.	49%	14%[59 µM]	17%	.
NCCC[C@H](N)CC(=O)N[C@H]1CNC(=O)[C@@H]([C@@H]2C[C@H](O)N=C(N)N2)NC(=O)/C(=C/NC(N)=O)NC(=O)[C@@H](CO)NC(=O)[C@@H](CO)NC1=O	.	.	.	23%[21.5 µM]	.	25%
CCNS(=O)(=O)c1ccc(NC(=S)NCC2CCCO2)cc1 (configuration not stated)	-8%	24µM*	-4%	.	?	-21%
Cc1oc2c(cc(NS(=O)(=O)c3ccc(Cl)cc3)c3ccccc32)c1C(=O)OCc1ccccc1	0%	.	-14%	-29%[59 µM]	-29%	.
C=CCN1C(=O)/C(=C\c2ccco2)C(C(=O)OC)=C1C	-12%	2%	45µM*	?	?	20µM*
O=[N+]([O-])C1=CC=C2C(=NC3(CCCCC3)N2O)C1=NCCc1ccccc1	-22%	?	-24%	7.1µM*	-13%[11.4 µM]	14%
CCC(=O)N/N=C/c1ccc(-c2ccc([N+](=O)[O-])cc2)o1	0%	-1%	-4%	.	-6%	-7%
CCc1cccc(OCC(=O)Nc2ccc(S(=O)(=O)Nc3cc(C)nc(C)n3)cc2)c1	25%	.	-19%	?	-1%	.
C#CCOCCOCCOCCNc1nc(N2CCN(C(=O)[C@H](CC(N)=O)n3cc([C@@H](N)CC(N)=O)nn3)CC2)nc(N2CCN(C(=O)[C@H](CC(N)=O)n3cc([C@@H](N)CC(N)=O)nn3)CC2)n1	41%	-4%	.	.	25µM*	.
COC(=O)c1cc2sc(C)cc2n1CC(=O)Nc1cccc(SC)c1	3%	.	3%	4%[59 µM]	-16%	.
COc1ccccc1-c1cc(C(=O)Nc2sc3c(c2C#N)CCC(C)C3)c2ccccc2n1 (configuration not stated)	-20%	27µM*	-5%	14%[2.33 µM]	8%[11.4 µM]	?
O=C(O)c1cc(-c2ccccc2)n[nH]1	50%	.	8%	13%[59 µM]	-6%	-1%
CCC(Oc1ccccc1)C(=O)OCC(=O)Nc1sccc1C(N)=O (configuration not stated)	18%	-6%	6%	-2%[59 µM]	-19%	.
CC(=O)N1c2ccc(S(=O)(=O)NCCC(=O)Nc3ccc(OC(F)(F)F)cc3)cc2CC1C (configuration not stated)	22%	6.7µM*	-3%	8%[59 µM]	?	20%
SMILES	HP1b chromo inh	PLK1 PBD inh	BAZ2B block	G9a inh	JMJD2A Tudor inh	Sfp PPTase inh
CCN(CC)c1ccc(NC(=O)CCNC(=O)c2ccco2)cc1	-39%	1%	?	7.9µM*	?	3%
CC(=O)Nc1c(C)ccc2nsnc12	32%	-1%	-3%	10%[59 µM]	-8%	1%
CSc1nnc(C)c(/C=C/NOCc2cccc(F)c2)n1	5%	0%	?	22µM*	-26%	-9%
CCN(C(=O)c1cn(CC)c(=O)c2cc(OC)c(OC)cc12)c1ccccc1F	8%	.	2%	5%[59 µM]	-2%	.
COc1ccc(-c2[nH]ncc2CN(C)CCCN2CCOCC2)cc1F	23%	-5%	36%	24%	-8%	-5%
Cc1ccccc1N1CC(c2nnc(NC(=O)c3ccco3)s2)CC1=O (configuration not stated)	-6%	.	?	8.9µM*	-12%	.
COc1cc(C(O)c2nc(-c3cccc(F)c3)cs2)ccc1F (configuration not stated)	.	-4%	.	.	.	.
C=C(C)CSc1nc(N)c(C#N)c(-c2ccc(C)cc2)c1C#N	16%	27µM*	-24%	?	-4%	-27%
